# Results filed as inconclusive are left out. A call without a number means that no potency is given here. The source made the active and inactive calls. Calls come from the whole dose curve; as a rule, active = well fitted cell-killing curve with a large enough effect; inconclusive = small, poorly fitted or top-dose-only effect, or effect the other way; inactive = flat fitted curve, though single readings scatter.
# Test: Cell Viability - HUV-EC-C (AID 542); note: nearly all actives have a fitted effect of over 35% in size
# Settings: HUV-EC-C endothelial cell viability, qHTS; series mostly up to 92.2 µM
# Excerpt: NIH Chemical Genomics Center [NCGC]
# NIH Molecular Libraries Screening Centers Network [MLSCN]
# National Institutes of Environmental Health Sciences [NIEHS]
# National Toxicology Program [NTP]
# We have developed a 1536-well cell-based assay for quantitative high throughput screening (qHTS) against a number of cell lines to determine in vitro cytotoxicity of small molecules. This particular assay uses the HUV-EC-C cell line which is derived from normal human vascular endothelial cells.
# NCGC Assay Protocol Summary:
# The CellTiter-Glo luminescent cell viability assay (Promega) is a homogeneous method to measure the number of viable cells in culture. The end point readout of this assay is based on quantitation of intracellular ATP, an indicator of metabolic activity, using the luciferase reaction. Luciferase catalyzes the oxidation of beetle Luciferin to oxyluciferin and light in the presence of ATP. The luminescent signal is proportional to amount of ATP present.
# Using the CellTiter-Glo luminescent cell viability assay, the amount of cellular ATP was measured in the HUV-EC-C cell line with complete culture medium following compound treatment for 40 hours. The assay was performed in opaque white Kalypsys 1536-well plates. In the screen, tamoxifen and doxorubicin were used as positive controls. Library compounds were measured for their ability to cause acute toxicity in the cell line, as reflected by a decrease in intracellular ATP levels, in a concentration-dependent manner. […] AC50 values were determined from concentration-response data modeled with the standard Hill equation.
# qHTS protocol for CellTiter Glo HUV-EC-C cellular assay
# [Step] [Parameter] [Value] [Description]
# 1. Reagent; 5 uL; 1000 HUV-EC-C cells/well
# 2. Time; 5 hr; 37 °C incubation
# 4. Controls; 23 nL; Tamoxifen 0.34 uM to 100 uM & Doxorubicin 0.02 nM to 100 uM
# 5. Time; 40 hr; 37 °C incubation
# 6. Reagent; 5 uL; CellTiter Glo reagent
# 7. Time; 20 min; Room Temperature
# 8. Detection; Luminescence; Viewlux plate reader
# Keywords: cell viability, cytotoxicity, HUV-EC-C cell line, luminescence, NTPHTS, NTPHTS_NCGC, NIEHS, EPA, DSSTox, MLSMR, MLSCN, NIH Roadmap, qHTS, NCGC
# Potency is the fitted concentration of half-maximal effect.
row,Structure (SMILES),Potency
1,CC(=O)[C@H]1CC[C@H]2[C@@H]3CCC4=CC(=O)CC[C@]4(C)[C@H]3CC[C@]12C,inactive
2,Cc1nnc(NS(=O)(=O)c2ccc(N)cc2)s1,inactive
3,Cc1cc(NS(=O)(=O)c2ccc(N)cc2)no1,inactive
4,C[C@]12C=CC(=O)C=C1CC[C@@H]1[C@@H]2C(=O)C[C@@]2(C)[C@H]1CC[C@]2(O)C(=O)CO,inactive
5,Cc1noc(NS(=O)(=O)c2ccc(N)cc2)c1C,inactive
6,NC(N)=NC(N)=NCCc1ccccc1,inactive
7,Cc1ccnc2c1NC(=O)c1cccnc1N2C1CC1,inactive
8,O=C(N[C@H](CO)[C@H](O)c1ccc([N+](=O)[O-])cc1)C(Cl)Cl,inactive
9,CC(=O)Oc1ccccc1C(=O)Nc1ncc([N+](=O)[O-])s1,31.6 µM (active)
10,CC1=NN(c2ccccc2)C(=O)C1,inactive
11,Cc1ncc([N+](=O)[O-])n1CCO,inactive
12,CN(C)c1ccc(C(=C2C=CC(=[N+](C)C)C=C2)c2ccc(N(C)C)cc2)cc1,3.98 µM (active)
13,CC[C@H](C)C(=O)O[C@H]1C[C@@H](C)C=C2C=C[C@H](C)[C@H](CC[C@@H]3C[C@@H](O)CC(=O)O3)[C@H]21,inactive
14,CCc1cc(C(N)=S)ccn1,inactive
15,COc1ccc2cc3[n+](cc2c1OC)CCc1cc2c(cc1-3)OCO2,inactive
16,O=C(O)c1cc(=O)[nH]c(=O)[nH]1,inactive
17,NNC(=O)c1ccncc1,inactive

# — PubChem BioAssay (NCATS)
